For some of these results: Entries with a potency or affinity are not part of this list.

Holding throughout (set-up): scale not given: direction of the effect not stated beside the values
In test [1] the target is Protein translocase subunit SecA (Escherichia coli (strain K12)) (UniProt P10408). Put plainly: Assay to Identify E. coli SecA ATPase Inhibitors. As to conditions: 30 µM. Format: functional.
For test [2], the target named is T1, Ubiquitin-activating enzyme e1, putative (Leishmania donovani (strain BPK282A1)) (UniProt E9BSI1).
T1 sequence (whole entry): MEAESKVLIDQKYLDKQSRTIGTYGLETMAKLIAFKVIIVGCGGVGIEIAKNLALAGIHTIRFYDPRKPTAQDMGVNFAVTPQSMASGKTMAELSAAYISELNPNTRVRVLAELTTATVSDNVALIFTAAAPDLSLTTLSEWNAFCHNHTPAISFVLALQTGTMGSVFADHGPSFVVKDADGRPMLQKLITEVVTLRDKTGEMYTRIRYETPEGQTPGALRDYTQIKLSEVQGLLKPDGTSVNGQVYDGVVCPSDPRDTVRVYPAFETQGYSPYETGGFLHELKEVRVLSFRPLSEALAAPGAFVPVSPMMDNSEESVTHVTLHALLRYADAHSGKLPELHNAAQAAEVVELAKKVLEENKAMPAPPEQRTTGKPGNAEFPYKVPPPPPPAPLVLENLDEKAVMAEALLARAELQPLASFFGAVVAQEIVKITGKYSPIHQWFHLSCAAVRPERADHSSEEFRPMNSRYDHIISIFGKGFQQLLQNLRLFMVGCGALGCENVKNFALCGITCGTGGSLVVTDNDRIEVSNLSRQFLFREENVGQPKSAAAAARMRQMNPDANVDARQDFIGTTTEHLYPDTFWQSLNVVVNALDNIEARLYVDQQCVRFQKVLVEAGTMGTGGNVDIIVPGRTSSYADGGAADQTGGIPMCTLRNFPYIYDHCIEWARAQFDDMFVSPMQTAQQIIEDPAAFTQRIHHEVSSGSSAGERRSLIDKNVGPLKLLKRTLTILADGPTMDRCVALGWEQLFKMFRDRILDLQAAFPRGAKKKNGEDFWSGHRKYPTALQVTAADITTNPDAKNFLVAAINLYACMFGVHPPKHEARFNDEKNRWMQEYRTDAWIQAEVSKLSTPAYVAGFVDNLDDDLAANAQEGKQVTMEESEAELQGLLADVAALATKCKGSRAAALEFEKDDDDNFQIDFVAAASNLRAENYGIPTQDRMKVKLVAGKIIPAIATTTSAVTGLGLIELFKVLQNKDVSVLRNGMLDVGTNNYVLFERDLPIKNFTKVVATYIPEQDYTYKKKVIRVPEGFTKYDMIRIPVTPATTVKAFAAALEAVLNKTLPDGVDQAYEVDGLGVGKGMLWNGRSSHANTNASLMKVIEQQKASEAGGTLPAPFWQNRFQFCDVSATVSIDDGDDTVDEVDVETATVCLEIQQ
Put plainly: Leishmania donovani Ubiquitin Activating Enzyme (LdE1). Format: functional. As to conditions: 30 µM.

In test [3] the target is AMP-activated protein kinase, AMPK (Homo sapiens) (UniProt P54646+O43741+P54619+Q9UGJ0+Q9Y478+Q13131+Q9UGI9). Put plainly: AMP-dependent Kinase enzyme assay. An in vitro enzyme assay that detects ADP turnover that is directly proportional to AMPK activity. This uses naive AMPK that is activated during the assay with MK-8722. Format: functional. As to conditions: 30 µM.
In test [4] the target is Sialic acid-binding Ig-like lectin 9 (Homo sapiens) (UniProt Q9Y336). Put plainly: Hs-Siglec9 ALPHAscreen SOP 20170721. As to conditions: 10 µM.
Sequence of Sialic acid-binding Ig-like lectin 9 (Homo sapiens) (Q9Y336 whole entry): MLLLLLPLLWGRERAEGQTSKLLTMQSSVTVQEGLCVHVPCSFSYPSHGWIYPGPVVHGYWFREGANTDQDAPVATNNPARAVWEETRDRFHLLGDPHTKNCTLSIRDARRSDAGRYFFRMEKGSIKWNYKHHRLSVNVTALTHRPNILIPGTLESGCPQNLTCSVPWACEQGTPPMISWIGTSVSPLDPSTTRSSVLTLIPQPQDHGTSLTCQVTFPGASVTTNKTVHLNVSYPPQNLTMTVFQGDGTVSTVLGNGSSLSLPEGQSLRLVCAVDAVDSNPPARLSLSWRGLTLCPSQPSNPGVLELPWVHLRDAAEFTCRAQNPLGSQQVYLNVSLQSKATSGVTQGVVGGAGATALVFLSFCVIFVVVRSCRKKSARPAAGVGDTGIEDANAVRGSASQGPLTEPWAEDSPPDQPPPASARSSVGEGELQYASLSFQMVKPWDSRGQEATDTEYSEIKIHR
In another test the test system is Trypanosoma cruzi. Put plainly: Trypanosoma cruzi phosphomannomutase and mannose-1-phosphate guanylyltransferase assay. Format: functional. As to conditions: 10 µM.
Test [5] concerns the target T2, Arginase-2, mitochondrial (Homo sapiens) (UniProt P78540).
T2 sequence (whole entry): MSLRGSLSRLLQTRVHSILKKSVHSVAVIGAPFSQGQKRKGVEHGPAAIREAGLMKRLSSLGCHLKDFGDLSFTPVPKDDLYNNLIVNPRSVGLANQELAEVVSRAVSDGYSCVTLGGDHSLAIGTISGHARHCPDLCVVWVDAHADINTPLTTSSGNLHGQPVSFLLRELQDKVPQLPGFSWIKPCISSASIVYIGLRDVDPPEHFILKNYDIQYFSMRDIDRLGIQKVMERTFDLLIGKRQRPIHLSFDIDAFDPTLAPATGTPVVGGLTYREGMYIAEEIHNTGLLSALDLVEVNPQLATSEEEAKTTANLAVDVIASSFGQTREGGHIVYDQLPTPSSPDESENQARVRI
As to the kind of experiment: in vitro enzyme assay to detect the production of urea directly proportional to the activity of Arginase II. Also: in the data most compounds retested in dose-response had high values. The settings on record: 33.3 µM. Format: functional.

For test [6], the target named is T3, Proteasome subunit beta (Trypanosoma cruzi) (UniProt O96673).
T3 sequence (whole entry): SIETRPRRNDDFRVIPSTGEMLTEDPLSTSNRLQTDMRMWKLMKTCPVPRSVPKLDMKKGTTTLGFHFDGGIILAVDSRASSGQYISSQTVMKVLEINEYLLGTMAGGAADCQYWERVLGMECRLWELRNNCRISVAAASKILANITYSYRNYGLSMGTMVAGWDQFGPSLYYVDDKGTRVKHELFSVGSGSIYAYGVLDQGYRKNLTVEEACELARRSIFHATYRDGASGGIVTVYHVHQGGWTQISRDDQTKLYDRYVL
As to the kind of experiment: Trypanosoma cruzi proteasome chymotrypsin-like activity (TcProtChymo) assay. Also: in the data most compounds retested in dose-response had high values. Format: functional. As to conditions: 9.37 µM.

The species named for the next test is Homo sapiens. As to the kind of experiment: To identify inhibition of the IFN signalling (Jak-Stat) pathway via expression of an eGFP reporter gene under the control of an IFN-stimulated response element (ISRE) containing MxA promoter. Format: functional. The settings on record: 30 µM. Background: Reporter assays use an easily measured gene product as a stand-in for the process of interest.

Test [7] has as its target T4, Tyrosyl-tRNA synthetase, putative (Trypanosoma cruzi (strain CL Brener)) (UniProt Q4DSP6).
T4 sequence (whole entry): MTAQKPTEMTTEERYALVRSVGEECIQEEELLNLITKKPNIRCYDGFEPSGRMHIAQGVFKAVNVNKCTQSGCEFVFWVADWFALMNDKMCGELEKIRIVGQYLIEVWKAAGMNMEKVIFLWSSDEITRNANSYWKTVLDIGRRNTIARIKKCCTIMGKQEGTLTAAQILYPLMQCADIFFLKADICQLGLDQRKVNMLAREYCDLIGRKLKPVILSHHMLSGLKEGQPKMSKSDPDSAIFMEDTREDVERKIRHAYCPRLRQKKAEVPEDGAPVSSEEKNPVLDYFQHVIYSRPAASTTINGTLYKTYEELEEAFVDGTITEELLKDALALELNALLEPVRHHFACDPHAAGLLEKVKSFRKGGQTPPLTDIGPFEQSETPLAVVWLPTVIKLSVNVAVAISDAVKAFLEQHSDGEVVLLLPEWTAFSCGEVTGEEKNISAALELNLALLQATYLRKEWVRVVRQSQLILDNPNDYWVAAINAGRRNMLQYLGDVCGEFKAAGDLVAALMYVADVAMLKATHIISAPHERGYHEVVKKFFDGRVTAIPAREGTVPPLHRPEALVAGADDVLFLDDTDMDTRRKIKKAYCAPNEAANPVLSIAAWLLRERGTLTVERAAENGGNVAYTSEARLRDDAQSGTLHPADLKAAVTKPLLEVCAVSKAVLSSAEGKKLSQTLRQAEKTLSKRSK
As to the kind of experiment: Trypanosoma cruzi tyrosyl tRNA synthetase (TcYRS) _High Tyrosine SOP. Also: in the data most compounds retested in dose-response had high values. Format: functional. The settings on record: 30 µM.

Test [8] concerns the target T4, Tyrosyl-tRNA synthetase, putative (Trypanosoma cruzi (strain CL Brener)). As to the kind of experiment: Trypanosoma cruzi tyrosyl tRNA synthetase (TcYRS) SOP. Format: functional. The settings on record: 30 µM.
The target of test [9] is Chromo domain-containing protein 1 (Saccharomyces cerevisiae (strain ATCC 204508 / S288c) (Baker's yeast)) (UniProt P32657). As to the kind of experiment: ScCHD-1 Enzyme Inhibition Assay. Also: in the data most compounds retested in dose-response had high values. Format: functional. As to conditions: 30 µM.
Sequence of Chromo domain-containing protein 1 (Saccharomyces cerevisiae (strain ATCC 204508 / S288c) (Baker's yeast)) (P32657 whole entry, the tested form may be a part): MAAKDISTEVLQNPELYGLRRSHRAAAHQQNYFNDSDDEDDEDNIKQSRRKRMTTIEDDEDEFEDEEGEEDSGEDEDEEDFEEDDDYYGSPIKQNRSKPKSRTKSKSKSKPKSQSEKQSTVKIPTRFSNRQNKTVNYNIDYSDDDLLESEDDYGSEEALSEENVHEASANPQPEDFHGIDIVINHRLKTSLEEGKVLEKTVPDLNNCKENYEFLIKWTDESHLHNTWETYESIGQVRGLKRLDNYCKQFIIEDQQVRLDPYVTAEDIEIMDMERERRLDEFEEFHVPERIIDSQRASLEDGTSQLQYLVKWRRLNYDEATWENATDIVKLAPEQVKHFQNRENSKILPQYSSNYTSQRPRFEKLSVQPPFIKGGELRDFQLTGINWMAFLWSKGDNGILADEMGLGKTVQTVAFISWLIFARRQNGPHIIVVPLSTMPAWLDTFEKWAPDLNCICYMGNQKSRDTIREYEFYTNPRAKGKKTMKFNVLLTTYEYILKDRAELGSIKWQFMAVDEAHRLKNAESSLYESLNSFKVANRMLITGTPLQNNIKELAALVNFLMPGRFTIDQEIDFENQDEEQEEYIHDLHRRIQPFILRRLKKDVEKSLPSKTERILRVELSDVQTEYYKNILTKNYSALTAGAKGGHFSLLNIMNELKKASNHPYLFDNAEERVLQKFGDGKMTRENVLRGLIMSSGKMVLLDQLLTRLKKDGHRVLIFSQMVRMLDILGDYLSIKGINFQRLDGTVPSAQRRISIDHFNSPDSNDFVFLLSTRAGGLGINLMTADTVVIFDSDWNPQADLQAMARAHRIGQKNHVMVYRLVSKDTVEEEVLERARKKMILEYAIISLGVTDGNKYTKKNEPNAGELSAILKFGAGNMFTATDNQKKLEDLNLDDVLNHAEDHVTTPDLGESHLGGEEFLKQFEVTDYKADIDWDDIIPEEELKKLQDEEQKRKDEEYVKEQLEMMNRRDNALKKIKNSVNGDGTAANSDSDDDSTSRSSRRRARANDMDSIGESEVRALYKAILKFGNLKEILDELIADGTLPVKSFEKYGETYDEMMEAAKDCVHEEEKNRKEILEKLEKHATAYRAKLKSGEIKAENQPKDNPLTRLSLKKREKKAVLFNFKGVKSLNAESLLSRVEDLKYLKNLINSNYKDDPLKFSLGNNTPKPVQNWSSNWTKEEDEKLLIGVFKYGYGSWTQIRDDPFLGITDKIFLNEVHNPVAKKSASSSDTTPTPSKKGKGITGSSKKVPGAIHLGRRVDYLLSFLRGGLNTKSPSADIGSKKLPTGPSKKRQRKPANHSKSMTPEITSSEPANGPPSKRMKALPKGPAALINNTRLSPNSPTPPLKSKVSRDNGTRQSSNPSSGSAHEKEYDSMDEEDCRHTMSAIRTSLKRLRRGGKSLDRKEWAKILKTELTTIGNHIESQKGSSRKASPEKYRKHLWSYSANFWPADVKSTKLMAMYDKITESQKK

Sequence of Protein translocase subunit SecA (Escherichia coli (strain K12)) (P10408 whole entry): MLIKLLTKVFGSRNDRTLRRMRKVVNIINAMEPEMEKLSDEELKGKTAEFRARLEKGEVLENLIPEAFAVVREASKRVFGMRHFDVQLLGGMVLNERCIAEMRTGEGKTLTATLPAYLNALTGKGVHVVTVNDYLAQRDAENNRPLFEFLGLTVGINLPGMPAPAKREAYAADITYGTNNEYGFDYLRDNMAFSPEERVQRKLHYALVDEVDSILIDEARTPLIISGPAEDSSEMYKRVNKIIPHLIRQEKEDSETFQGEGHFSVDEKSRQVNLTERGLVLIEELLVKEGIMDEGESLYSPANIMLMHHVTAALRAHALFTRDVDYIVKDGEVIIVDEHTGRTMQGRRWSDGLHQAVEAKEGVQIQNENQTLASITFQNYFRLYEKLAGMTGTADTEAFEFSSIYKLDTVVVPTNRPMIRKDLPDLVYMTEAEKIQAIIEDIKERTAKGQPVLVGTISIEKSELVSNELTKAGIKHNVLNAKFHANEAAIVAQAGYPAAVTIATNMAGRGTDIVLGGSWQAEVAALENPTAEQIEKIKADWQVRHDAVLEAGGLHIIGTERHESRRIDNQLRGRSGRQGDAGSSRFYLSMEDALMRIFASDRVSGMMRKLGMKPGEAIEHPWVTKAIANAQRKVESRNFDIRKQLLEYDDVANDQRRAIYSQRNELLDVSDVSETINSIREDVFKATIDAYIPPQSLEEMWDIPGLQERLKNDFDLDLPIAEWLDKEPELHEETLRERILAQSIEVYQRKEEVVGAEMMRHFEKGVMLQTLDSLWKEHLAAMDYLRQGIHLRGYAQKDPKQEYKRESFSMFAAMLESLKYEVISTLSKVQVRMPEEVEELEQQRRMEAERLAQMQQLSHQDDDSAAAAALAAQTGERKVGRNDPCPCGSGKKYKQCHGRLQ

As to `CCn1cc2c(n1)CN(C(=O)c1ccncc1)CC2COCC1CC1` (stereo unspecified), the Percent Effect in test [1] was 1.97%; in test [2], 13.3%; in [3] it was -0.804%; in test [4], 23.2%; in the test on Trypanosoma cruzi, -1.74%; in [5], -23.5%. Further, the Percent Effect in test [6] is 20.9%; in the test filed under Homo sapiens, -8.6%; in [7], 3.12%; in [8] it was 20%; in test [9], -6.15%.
As for `CN(Cc1ccco1)Cc1ccccc1CNC(=O)c1ccncc1`, the Percent Effect in test [1] is -4.48%; in test [2], 5.41%; in test [3], 13.1%; in [4], 4.84%; in the test with Trypanosoma cruzi it was 0.386%; in test [5] it was 0%. In addition, the Percent Effect in [6] is 12.8%; in the test listed under Homo sapiens it was -3.63%; in test [7], 2.65%; in test [8] it was 4.88%; in test [9], -2.3%.
Take `CCc1nc(CN(C)C2CCN(Cc3ccc(C#N)cc3F)C2)no1` (stereo unspecified): the Percent Effect in test [1] is -6.15%; in test [2], 10.8%; in test [3], -3.61%; in [4], -0.906%; in the test on Trypanosoma cruzi, -6.7%; in test [5], -6.01%. The Percent Effect in [6] was 12.6%; in the test listed under Homo sapiens, 20.8%; in test [7] it was 7.39%; in test [8] it was 1.24%; in [9], -7.82%.
In the case of `COc1ccc(OCCCNC(=O)NCc2csc(C)n2)cc1`, the Percent Effect in test [1] is -3.63%; in test [2] it was 16.2%; in test [3] it was 2.75%; in test [4] it was -5.68%; in the test on Trypanosoma cruzi, 0.65%; in test [5], -4.62%. In addition, the Percent Effect was 7.54% in [6]; 20.4% in the test listed under Homo sapiens; 8.91% in test [7]; 15.8% in test [8]; -3.66% in test [9].
As for `COc1ccc(CN2CCc3ncnc(OC(C)C)c3CC2)cc1`, the Percent Effect in test [1] is 2.24%; in test [2] it was 10.7%; in test [3], 7.06%; in test [4] it was -5.75%; with Trypanosoma cruzi, -6.37%; in test [5], -53.9%. The Percent Effect in test [6] was 16.2%; in the test filed under Homo sapiens it was 19%; in [7], -14.6%; in test [8] it was 0%; in test [9] it was -4.41%.
Turning to `COCCNc1ccc(CNC(=O)Nc2cn[nH]c2)cc1`, the Percent Effect in test [1] is -0.0653%; in test [2], 20.2%; in test [3], -7.85%; in test [4], 0.901%; with Trypanosoma cruzi it was -10.5%; in test [5] it was 3.42%. Besides, the Percent Effect in test [6] was 1.06%; in the test listed under Homo sapiens, 20.9%; in test [7], 3.45%; in test [8], 11.4%; in [9], -5.01%.
Consider `CN(C)[C@@H]1CCN(c2ncccn2)[C@H]1Cc1ccncc1`, for which the Percent Effect is -4.35% in [1]; 2.6% in [2]; -0.281% in test [3]; 0.217% in test [4]; 5.01% with Trypanosoma cruzi; 1.38% in test [5]. Also, the Percent Effect in [6] was 2.5%; in the test filed under Homo sapiens it was -12.2%; in test [7], 1.07%; in test [8], 3.7%; in [9], -1.65%.
Regarding `O=C(CCc1nccs1)N1CCC(N2CCNC2=O)CC1`, the Percent Effect in test [1] is -3.04%; in test [2], 13.7%; in test [3], -3.05%; in test [4] it was -5.29%; in the test with Trypanosoma cruzi, -3.33%; in test [5] it was 1.82%. Moreover, the Percent Effect in test [6] was 12.6%; in the test filed under Homo sapiens it was 12.7%; in test [7] it was 5.38%; in [8] it was 12.5%; in test [9], -3.97%.
As to `Cn1cc(N2CCC3(CCN(S(=O)(=O)C4CC4)C3)C2=O)cn1` (stereo unspecified), the Percent Effect was -2.28% in [1]; -2.67% in [2]; 0.251% in test [3]; 0.236% in [4]; 2.32% in the test with Trypanosoma cruzi; -37.5% in test [5]. Besides, the Percent Effect was 8.55% in test [6]; 0.388% in the test listed under Homo sapiens; 1.04% in test [7]; 5% in [8]; -4.63% in [9].
As to `CC(C)(NCC(=O)NCC(F)(F)F)c1ccc2c(c1)OCCO2`, the Percent Effect in [1] was -1.45%; in [2] it was 13.5%; in test [3] it was -7.25%; in test [4] it was 1.31%; in the test with Trypanosoma cruzi, -4.06%; in [5], 17.2%. Besides, the Percent Effect is 16% in [6]; 5.37% in the test filed under Homo sapiens; 1.48% in test [7]; 18.5% in test [8]; -4.3% in test [9].
Take `CCOCCC(=O)N1CCCN(Cc2csc(CC)n2)CC1`: the Percent Effect in test [1] is -0.651%; in [2], 3.8%; in [3] it was 1.45%; in test [4], 3.57%; in the test with Trypanosoma cruzi, -1.74%; in test [5] it was 2.37%. In addition, the Percent Effect is 25.7% in test [6]; 7.51% in the test listed under Homo sapiens; 6.25% in test [7]; 10.1% in test [8]; -30.1% in [9].

The record behind these values is ChEMBL document CHEMBL3988442, “University of Dundee, Small-Polar-MMV Screening Library” (2021).
